# An excerpt weighted towards active compounds, which were near 22% of everything screened.
# CYP2C19 inhib = inhibitors of human CYP2C19; P33261; CYP2C19 Supersomes, luciferin-H EGE luminescence, 30 min; inhibition, % at 5 µM; 21% of 96,000 active;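 active means CYP2C19 inhibition above a set limit at 5 µM in the primary screen, cut at about 50% in these data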
# Target sequence (P33261 whole entry, looked up): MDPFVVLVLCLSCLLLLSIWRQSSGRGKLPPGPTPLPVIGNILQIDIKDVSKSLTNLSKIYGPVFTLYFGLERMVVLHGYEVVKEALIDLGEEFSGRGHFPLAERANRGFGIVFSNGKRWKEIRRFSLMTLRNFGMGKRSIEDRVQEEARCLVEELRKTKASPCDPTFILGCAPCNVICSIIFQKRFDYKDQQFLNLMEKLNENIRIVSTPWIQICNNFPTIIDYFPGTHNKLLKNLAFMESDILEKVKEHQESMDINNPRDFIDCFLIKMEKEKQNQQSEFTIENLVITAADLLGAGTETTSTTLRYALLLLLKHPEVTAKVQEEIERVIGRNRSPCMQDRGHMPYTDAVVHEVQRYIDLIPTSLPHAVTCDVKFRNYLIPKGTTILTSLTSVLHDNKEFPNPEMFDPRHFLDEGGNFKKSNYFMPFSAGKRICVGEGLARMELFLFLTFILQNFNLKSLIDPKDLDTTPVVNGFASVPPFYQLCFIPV
# CYP2C9 act = increases human cytochrome P450 2C9 activity; P11712; recombinant CYP2C9, luciferin-H conversion, luminescence; hits give high values; factor 1 = untreated enzyme, 0 = blocked; activation factor at 5 µM; 1.4% of 96,000 active;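 active means activation factor of 2 or more for CYP2C9 at a 5 µM dose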
# CYP2C9 inhib = blocks human cytochrome P450 2C9; P11712; AID 777; 20% of 96,000 active; CYP2C9 Supersomes, luciferin-H conversion, luminescence; inhibition, % at 5 µM;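 active means blocking of liver enzyme CYP2C9 beyond about 50% at 5 µM, limit read from the data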
# CYP2C19 act = cytochrome P450 2C19 (human) activation. 96,000 tested, under 10 active. activation factor at 5 µM. recombinant CYP2C19, luciferin-H EGE luminescence; hits give high values; 0 = fully inhibited enzyme, 1 = untreated enzyme. P33261;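 active means activation factor of at least 2 at 5 µM in the primary screen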
# Measles CPE = protection of cells from measles virus; AID 841; protection (pct of control), % at 4 µM; Measles virus-infected cells, CPE protection, absorbance; 1.5% of 140,000 active; in the data active means protection mostly above about 24%, no sharp cut-off; inactive means mostly below about 26%
# Numbers stand for hits; n = inactive; x = not tested or not shown.
SMILES,CYP2C19 inhib,CYP2C9 act,CYP2C9 inhib,CYP2C19 act,Measles CPE
Cc1oc2c(c1C(=O)c1ccccc1)C(=O)C(=O)c1ccccc1-2,92,n,90,n,n
Cc1ccc(CC(CC(=O)O)C(=O)NCc2ccccc2)cc1 (centres undefined),x,x,x,x,n
C/C(=N\NC(=O)C(C)Oc1ccc([N+](=O)[O-])cc1)c1ccccn1 (centres undefined),68,n,n,n,n
CCN1CCN(c2oc(COc3ccc(-c4ccccc4)cc3)nc2C#N)CC1,93.2,n,81.3,n,n
Cc1ccc(S(=O)(=O)c2c(N)n(CCC(C)C)c3nc4ccccc4nc23)cc1,n,n,n,n,n
CCOc1ccc(CC2CC(=O)NC2=O)cc1 (centres undefined),n,n,n,n,n
CCOc1ccc(C(=O)NCCC(=O)NCCCC(=O)O)cc1,n,n,n,n,n
CN(Cc1ccccc1F)c1nc(-c2cccs2)nc2ccccc12,x,x,x,x,n
C=CCn1c(SCCC(=O)O)nc2c1c(=O)n(C)c(=O)n2C,n,n,n,n,n
CCC1CCC(C(=O)NNC(=O)OC)CC1 (centres undefined),x,x,x,x,n
Cc1ccc(-n2c(N)c(-c3nc4ccccc4n3C)sc2=S)cc1,n,n,n,n,n
CCCCc1cc2c(c(NC(=O)CC)n1)c(=O)oc1ccccc12,n,n,n,n,n
COc1ccc(/C=C/C(=O)N(C(C)C)C(C)C)cc1Br,60.0,n,n,n,n
O=C(O)c1oc2ccccc2c1-n1cccc1,n,n,n,n,27
CCOC(=O)COc1ccc(S(=O)(=O)N2CCN(c3ccc(F)cc3)CC2)cc1,n,n,50.5,n,n
CCOC(=O)/C(C#N)=C1/SC(CC)C(=O)N1c1ccc(Br)cc1 (centres undefined),78.4,n,n,n,n
CCOc1cccc(SCc2noc(C(=O)NCC3CCCO3)c2C(=O)O)c1 (centres undefined),53.7,n,50.1,n,n
CCn1c(Cc2ccccc2)nnc1SCC(=O)Nc1cc(C)on1,n,n,n,n,n
Cc1cc(C)c(-c2noc(C(=O)OC(C)(C)C)c2C(=O)OC(C)(C)C)c(C)c1,n,n,n,n,n
COc1cc(/C=N/Nc2nc3ccccc3o2)cc(OC)c1O,n,n,n,n,n
Cc1nc(SCC(=O)N2CCN(C(=O)c3ccco3)CC2)c2c(C)c(C)sc2n1,51,n,73,n,n
Cc1ccc2nsnc2c1NS(=O)(=O)c1c(C)ccc2nsnc12,n,n,56,n,n
C#CCOc1nc(OCC#C)nc(OCC#C)n1,89,n,n,n,n
CC(=O)Nc1ccc2ccc3cccc4ccc1c2c34,x,x,x,x,n
Cc1ccc(NS(=O)(=O)c2ccc(NC(=O)C3CCCO3)cc2)cc1 (centres undefined),91,n,85,n,n
SMILES,CYP2C19 inhib,CYP2C9 act,CYP2C9 inhib,CYP2C19 act,Measles CPE
Cc1c(C(=O)Nc2ccccc2)csc1-c1ccccc1,x,x,x,x,n
CC(C)OC(=O)C1CC=CCC1C(=O)Nc1ccc(Cl)cc1 (centres undefined),91,n,52,n,n
O=C(CSc1ncnc2c1nnn2-c1ccc(F)cc1)NCC1CCCO1 (centres undefined),n,n,n,n,n
COC(=O)c1cc(C(=O)Nc2nnc(CC(C)(C)C)s2)cc([N+](=O)[O-])c1,x,x,x,x,n
CCOc1ccc(-n2c(N)c(C(=O)NCc3cccnc3)sc2=S)cc1,n,n,n,n,n
O=C(c1ccc(-c2ccccc2)cc1)N1CCN(c2ncccn2)CC1,n,n,64,n,n
O=C(O)CCCCNS(=O)(=O)c1ccc(Cl)c(C(F)(F)F)c1,n,n,n,n,n
O=S(=O)(NCc1ccco1)N1CCCCCC1,63,n,n,n,n
COc1ccc(-c2cc(CCCC(=O)N3CCN(c4ccc(OC)cc4)CC3)no2)cc1,70,n,71,n,n
Cc1ccsc1/C=N/N1CCN(c2ccccc2)CC1,n,2.1,n,n,n
NC(=O)CSc1nnc(-c2cc3ccccc3o2)n1Cc1ccccc1,n,n,n,n,n
Cc1nnc(SCCn2c(N3CC(C)CC(C)C3)nc3c2c(=O)[nH]c(=O)n3C)s1 (centres undefined),n,n,61,n,n
COc1ccc(C(=O)NC2CCCCC2)cc1S(=O)(=O)N1CCCC1,n,n,53,n,n
COc1ccc(NC(=S)Nc2ccc(Oc3ccccc3)cc2)cc1,n,n,n,n,n
COc1ccc(/C=C2/SC(=O)N(NS(=O)(=O)c3ccccc3)C2=S)cc1OC,n,n,70.5,n,n
COc1cc(/C=N/n2cnnc2)ccc1OCCSc1ccc(C)cc1,79.5,n,53.8,n,n
CC1(c2ccccc2)CC(C)(C)N(C(=O)C2CCCO2)c2ccccc21 (centres undefined),76.7,n,66.2,n,n
CC#CCCC(=O)N1C=Cc2ccccc2C1C#N (centres undefined),66,n,n,n,n
CCOC(=O)CCC(=O)Nc1cccc([N+](=O)[O-])c1,x,x,x,x,n
Cc1ccc(C)c(N2CCN(C(=O)CCS(=O)(=O)c3cccc4nonc34)CC2)c1,62,n,73,n,n
COC(=O)C1CCN(S(=O)(=O)c2cn(C)c(=O)n(C)c2=O)CC1,n,n,n,n,n
O=S(=O)(Nc1ccc(C(F)(F)F)cc1)c1cnc[nH]1,98.8,n,99.5,n,n
CCOc1ccccc1NC=C1C(=O)OC(C)(C)OC1=O,n,2,n,n,n
CCCC(=O)Nc1nnc(COC)s1,n,n,n,n,n
CCCCCc1nnc(NC(=O)C(=O)OCC)s1,n,n,n,n,n
SMILES,CYP2C19 inhib,CYP2C9 act,CYP2C9 inhib,CYP2C19 act,Measles CPE
COC(=O)CSc1nnc(-c2cccc(NC(=O)c3ccc(C)cc3)c2)n1C,n,n,76,n,n
O=C(NCc1ccco1)c1cccc(NS(=O)(=O)c2ccccc2F)c1,x,x,x,x,n
CCCN(Cc1cc2cc(C)ccc2[nH]c1=O)S(C)(=O)=O,87.8,n,72.6,n,n
CC(C)NC(=O)CCNS(=O)(=O)c1ccc(Br)cc1,50.1,n,n,n,n
CCOc1ccc(C(=O)NCC(=O)OCC(=O)N2CCC(C)CC2)cc1,n,n,n,n,n
CC(C)(C)c1cccc(Oc2nn[nH]n2)c1,72,n,n,n,n
O=C(NCc1ccco1)c1cc(-c2cccs2)nc2ccccc12,x,x,x,x,59
O=C(NCc1ccccc1)c1ccc(N2C(=O)C3CCCCC3C2=O)cc1 (centres undefined),x,x,x,x,n
COc1ccc(C(CC(=O)NCc2ccccc2)Sc2n[nH]c(-c3ccc(Cl)cc3)n2)cc1 (centres undefined),x,x,x,x,n
O=C(CSc1ccc(Cl)cc1)Nc1cc(-c2nc3ncccc3o2)ccc1Cl,x,x,x,x,n
CCn1cnc2cc(NCc3ccc(OC)cc3)ccc21,73,n,n,n,n

# Assay outcomes deposited in PubChem by several laboratories.
